# An excerpt weighted towards active compounds, which were near 2.4% of everything screened.
# S1P4 ag: human S1P4 receptor agonism; O95977; S1P4-expressing cell line, agonist reporter assay; activation, % at 4.98 µM; actives 0.35% (n = 220,000); AID 1509; in the data active = activation above about 11%;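 note: 0% = DMSO vehicle and 100% = reference agonist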
# Target sequence (O95977 whole entry, looked up): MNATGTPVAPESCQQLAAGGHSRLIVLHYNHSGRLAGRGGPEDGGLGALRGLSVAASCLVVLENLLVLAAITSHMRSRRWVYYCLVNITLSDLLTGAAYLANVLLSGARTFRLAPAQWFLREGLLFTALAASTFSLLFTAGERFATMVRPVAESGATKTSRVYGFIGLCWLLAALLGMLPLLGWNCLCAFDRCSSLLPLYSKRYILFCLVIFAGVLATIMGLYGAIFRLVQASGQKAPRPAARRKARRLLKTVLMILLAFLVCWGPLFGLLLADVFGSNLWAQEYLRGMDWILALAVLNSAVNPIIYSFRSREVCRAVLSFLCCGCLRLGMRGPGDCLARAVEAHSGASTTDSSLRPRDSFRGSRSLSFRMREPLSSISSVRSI
# EP2 antag: EP2 receptor (human) inhibition; P43116; C6 glioma cells expressing human EP2, cAMP TR-FRET; cells stimulated with saturating PGE2; inhibition, % at 25 µM; actives 0.52% (n = 260,000);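 active = percent inhibition above 40 after rounding to a whole number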;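 note: rat C6 glioma host cells with rolipram phosphodiesterase inhibitor present; the protocol text gives 20 µM as final concentration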
# S1P3 antag: blocks the human S1P3 receptor. actives 0.27% (n = 170,000). AID 485. CHO S1P3 NFAT-BLA reporter, FRET fluorescence, antagonist mode. Q99500. inhibition, % at 4.98 µM;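 active = inhibition above the plate cutoff, the mean inhibition of test wells on that plate plus 3 SD, cut at about 28% in these data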;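 note: cells challenged with S1P at its EC80 of 0.8 µM; blue over green emission ratio from cleaved BLA substrate after 4 h stimulation; 0% = S1P-stimulated wells and 100% = unstimulated DMSO-only wells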
# Insulin prom inh: TRM-6 insulin promoter activity inhibition; AID 1273; TRM-6 cells (human fetal islet line), insulin promoter-eGFP reporter, imaging; reporter expression induced with tamoxifen; actives 0.9% (n = 130,000); inhibition, % at 2 µM;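 active = inhibition above the mean plus 3 SD, with well images judged a real hit on visual review, cut at about 60% in these data, passing the limit was not always enough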
# EP2 modulator: modulators of human EP2 prostaglandin E2 receptor | actives 0.83% (n = 260,000) | P43116 | EP2-expressing cells, cAMP HTRF FRET, PGE2 co-stimulation | induction, % at 25 µM | AID 940;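 active = compounds whose cAMP rise, as percent of the full-agonist control response, exceeds 60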;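 note: rat C6 glioma line stably carrying human EP2 under a CMV promoter; the protocol text gives 20 µM as final concentration; 100% = response of wells given 1 µM PGE2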
# S1P4 antag: human S1P4 receptor antagonism. O95977. S1P4-expressing cells, antagonist mode, reporter read-out. inhibition, % at 4.98 µM. actives 0.26% (n = 220,000). AID 1510; in the data active = inhibition above about 29%;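 note: 0% = wells stimulated with agonist and 100% = vehicle wells without agonist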
# * = called active by the depositor; . = no result shown.
SMILES,S1P4 ag,EP2 antag,S1P3 antag,Insulin prom inh,EP2 modulator,S1P4 antag
COC(=O)Cn1c2ccc(Cl)cc2c2nc(C)sc21,2.7,8.9,-2.3,.,-19.2,4.9
CC(=O)c1sc(-c2ccccc2)cc1NS(=O)(=O)c1ccccc1,0.0,80.6*,-10.8,.,-20.6,1.4
COc1ccccc1-c1nc(C#N)c(N2CCN(C(c3ccccc3)c3ccccc3)CC2)o1,-1.0,11.4,-11.5,72.7*,21.2,-2.0
COc1cccc(OC)c1C(=O)Nc1cc(C)nn1-c1nc2ccccc2[nH]1,1.6,10.1,7.1,68.4*,29.1,-8.9
O=c1[nH]c2ccc(Cl)cc2c(O)c1Cc1ccccc1,0.7,7.8,-12.7,72.7*,27.9,-5.3
CC(C)=CCNc1ncnc2c1c(C#N)cn2[C@H]1O[C@H](CO)[C@@H](O)[C@@H]1O,.,38.0,.,.,3.5,.
O=C(Nc1cccc([N+](=O)[O-])c1)c1ccc2nc(N3C(=O)CCC3=O)sc2c1,-0.3,85.5*,.,38.9,-37.6,-6.2
CC(=O)OCC(=O)[C@H]1CCC2C3CCC4=CC(=O)CC[C@]4(C)C3CC[C@@]21C (stereo partly specified),.,8.8,.,.,7.2,.
Cc1ccc(C(=O)CCC(=O)Nc2ccc(Cl)c(S(=O)(=O)Nc3cccc(Cl)c3)c2)cc1,1.6,12.0,-4.8,.,-53.1,-2.1
CCC(C)(C)n1nnnc1C(C(C)C)N(Cc1ccccc1)Cc1cc2cc(C)ccc2[nH]c1=O (stereo unspecified),.,14.3,.,.,79.6*,.
COC(=O)c1ccc(C(=O)Nc2cc(C)c3nc(NC(C)=O)sc3c2)cc1,.,7.9,.,.,-5.9,.
Cc1ccc(Cn2ccc(NC(=O)c3nn(C)cc3[N+](=O)[O-])n2)cc1,0.2,2.7,-10.8,.,-41.7,-2.1
COC(=O)COc1ccc(S(=O)(=O)Nc2ccc3c(c2)OCO3)cc1C,.,6.7,.,.,-51.5,.
O=C(NCc1ccco1)c1cc([N+](=O)[O-])ccc1Cl,-0.6,10.3,-6.0,.,-12.0,5.7
CC[C@@H](Cn1nnc2ccccc2c1=O)NC(=O)C1(c2ccccc2)CCCC1,.,11.9,.,.,-3.7,.
O=C1C(=O)N(CC2CCCO2)C(c2cccnc2)/C1=C(/O)c1ccc(F)cc1 (stereo unspecified),.,10.7,.,.,3.2,.
Cc1nc2ccccc2c(=O)n1NC(=O)c1c(O)c2ccccc2n(C)c1=O,.,.,73.2*,.,.,.
COc1ccc(Oc2nc3c(c(=O)n(C)c(=O)n3C)n2Cc2ccccc2)cc1,2.5,13.7,.,-24.1,15.8,-10.9
CC(Nc1ccc(Cl)cc1)c1cc(Cl)ccc1O (stereo unspecified),1.2,12.1,.,25.6,-54.2,-1.6
C=C(C)C1Cc2c(C)nn(-c3ccccc3)c2C1 (stereo unspecified),0.1,10.9,19.5,-9.1,60.8*,-34.5
CCC(NC(=O)COc1ccc([N+](=O)[O-])cc1)c1ccccc1 (stereo unspecified),0.4,10.6,1.4,66.7*,-11.6,-3.6
COc1ccc2cc(C#N)c(SCC(=O)NC3CCCCC3C)nc2c1 (stereo unspecified),.,25.7,.,.,76.9*,.
CCCn1c(=O)c(C(=O)Nc2ccccc2OC)c(O)c2ccccc21,.,14.1,.,.,66.7*,.
C=CCN(c1ccccc1)S(=O)(=O)c1cccc(C(=O)O)c1,2.6,16.4,.,-10.3,45.5,-4.6
CC(=O)N(CC(C)(C)CC=C(C)C)c1ccccc1,0.0,16.5,13.0,65.2*,35.7,-1.3
SMILES,S1P4 ag,EP2 antag,S1P3 antag,Insulin prom inh,EP2 modulator,S1P4 antag
O=C(O)c1c(Cl)c(Cl)c(Cl)c(Cl)c1C(=O)Nc1ccc2cn[nH]c2c1,.,57.8*,.,.,-3.9,.
COc1ccc2c(c1)c1ccc3c(c1n2C)C(=O)C=CC3=O,7.4,62.5*,8.6,.,-36.3,11.5
Cc1nn(-c2ccccc2)c(Cl)c1C(=O)N1CCN(c2ncnc3c2cnn3-c2ccccc2)CC1,-1.3,40.2*,-19.0,.,-42.8,6.9
CCN(CC)CCN(Cc1cc2cc3c(cc2[nH]c1=O)OCO3)C(=O)NC1CCCCC1,.,7.6,.,.,-28.2,.
Cc1cc(C)c2cc(CN(Cc3cccs3)Cc3nnnn3CCc3ccccc3)c(=O)[nH]c2c1,.,10.0,.,.,63.2*,.
CCCC(c1nnnn1C(C)(C)C)N(Cc1ccccc1OC)Cc1cc2cc(C)ccc2[nH]c1=O (stereo unspecified),.,9.6,.,.,71.7*,.
CSc1nc(C)cc(Nc2ccc(O)c(CN3CCOCC3)c2)n1,.,44.1*,.,.,5.9,.
CC1CC(C)CN(C(=O)CN2CCC(n3nnc4ccccc4c3=O)CC2)C1 (stereo unspecified),.,7.6,.,.,-22.9,.
CCc1ccc(NC(=O)c2cc(C)on2)cc1,0.3,-0.6,-21.5,-19.4,6.4,-14.9
COc1ccc(C(CC(=O)O)NC(=O)c2ccccc2)cc1OC (stereo unspecified),1.0,9.9,5.3,-7.0,-5.3,-1.6
Cc1ccc(Cn2nnnc2CN2CCC(O)(c3ccc(F)cc3)CC2)cc1,-1.0,3.1,-5.3,0.0,-33.1,6.3
CC(C)(C)NC(=O)C12CCC(C)(c3nc4ccccc4nc31)C2(C)C (stereo unspecified),-0.1,4.3,.,.,64.5*,3.1
CS(=O)(=O)N(CC(=O)N1CCCCC1)c1ccc2c(c1)OCO2,1.2,4.6,-17.6,-13.6,21.5,-0.3
C[C@H]1O[C@@H](O[C@H]2[C@@H](O)C[C@H](O[C@H]3[C@@H](O)C[C@H](O[C@H]4CC[C@@]5(C)[C@H](CC[C@@H]6[C@@H]5C[C@@H](O)[C@]5(C)[C@@H](C7=CC(=O)OC7)CC[C@]65O)C4)O[C@@H]3C)O[C@@H]2C)C[C@H](O)[C@@H]1O,-0.9,13.1,-11.6,100.0*,19.9,-11.0
CCOC(=O)c1ccc(N=c2sc(C(=O)OC)cc(=O)n2CCCN2CCOCC2)cc1,0.3,11.7,0.6,.,25.0,59.8*
COc1ccc(NC(=O)c2ccc(C(=O)c3ccccc3)o2)cc1,-1.3,9.6,5.1,90.0*,-38.9,2.2
CCC(=O)Nc1ccc(NC(=O)c2ccc([N+](=O)[O-])o2)cc1,.,68.1*,.,.,-129.5,.
C[C@@]12CC[C@H]3c4ccc(O)cc4CC[C@@H]3[C@H]1CC[C@H]2OC(=O)CCc1ccccc1,.,41.8*,.,.,22.5,.
Clc1ccc(OCCSc2ncccn2)cc1,1.7,9.0,.,66.2*,-9.7,0.5
COc1ccc(S(=O)(=O)N2c3ccccc3OCC2C(C)(C)C)cc1 (stereo unspecified),0.7,4.3,-2.9,-42.9,62.2*,-16.3
COc1ccc(Cl)cc1NC(=O)CSc1nnc2c3c(C)c(C)sc3ncn12,.,19.8,.,.,6.4,.
Oc1ccccc1C=NCCCCCCN=Cc1ccccc1O,0.0,4.6,-4.9,.,62.4*,-24.1
COCCOC(=O)c1c(C)oc2ccc(OC(=O)c3ccco3)cc12,2.3,6.3,-20.2,25.0,30.7,16.1
CC[C@@H](Cn1nc(-c2cccs2)ccc1=O)NC(=O)Cc1nc2nc(C)cc(C)n2n1,.,4.3,.,.,-11.2,.
CCOC(=O)c1c(-c2ccccc2)csc1NC(=O)COC,.,6.6,.,.,80.0*,.
C[C@@]12CC[C@@H]3[C@H](CCC4=CC(=O)CC[C@]43C)[C@H]1CC[C@H]2C(=O)Cn1cnc2c(=S)nc[nH]c21,.,40.8*,.,.,11.2,.
CCOc1ccc2nc(NC(=O)Nc3cccs3)sc2c1,2.7,17.0,57.5*,20.0,-8.1,12.5
COc1cc2cc(C)c3nnc(SCC(=O)Nc4ccccc4F)n3c2cc1OC,.,16.4,.,.,0.2,.
Cc1cc(C(=O)CN2C(=O)NC3(CCCC3)C2=O)c(C)n1-c1ccc2c(c1)OCO2,0.8,5.9,-18.2,.,-11.6,-1.5
CC(=O)Nc1ccc(N2C(=O)CC2(/C=C/c2ccccc2)C(=O)NC2CCCCC2)cc1 (stereo unspecified),.,12.7,.,.,-20.3,.

# Screens as filed in PubChem.
